Experimental data taken from PubChem BioAssay (NCATS).
Records with an inconclusive call do not appear. Activity calls are given as the source filed them. The call rests on the fitted dose curve; in most records, active means well fitted curve in the direction sought with a large enough effect; inconclusive means small, poorly fitted or top-dose-only effect, or another doubt; inactive means no such curve, though single readings can be large; an effect the other way counts as inactive or inconclusive.

Columns and labels:
[1] = KB-8-5-11 Cancer Cell Toxicity qHTS against the NCATS CANVASS Library (AID 1347364); settings: outcome: dose series up to 91.4 µM; further: nearly all actives have a fitted effect of over 75% in size
Outline: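 Viability read as CellTiter-Glo luminescence after 72 h at 37 °C, 5% CO2. 11-point compound series on 500 KB-8-5-11 cells/well in DMEM/10% FBS. Follow-up plating included 1 uM tariquidar in the medium.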

[2] = SDT Cancer Cell Toxicity qHTS against the NCATS CANVASS Library (AID 1347365); further: nearly all actives have a fitted effect of over 60% in size; further: potency means the concentration at half of the fitted maximal effect
Outline: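 Cytotoxicity taken from CellTiterGlo ATP luminescence after 72 hr at 37C, 5% CO2. Canine glioma line SDT, 500 cells/well, treated at 11 concentrations; bortezomib dose series as control.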

[3] = KB-3-1 Cancer Cell Toxicity qHTS against the NCATS CANVASS Library (AID 1347366); settings: outcome: dose series up to 46.1 µM; further: nearly all actives have a fitted effect of over 75% in size
Outline: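 KB-3-1 cells (500 cells/well) in DMEM + 10% FBS were treated with compounds for 72 hr at 37C, 5% CO2. Viability was read as CellTiter-Glo luminescence after 10 minutes at room temperature.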

[4] = qHTS for ATAD5 Agonist screened against the NCATS CANVASS Library (AID 1347367);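 further: luciferase reporter driven by ATAD5 which rises upon DNA damage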
Outline: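 HEK293T cells stably carrying an ATAD5-controlled luciferase reporter (2000 cells/well) attached for 5 hr, then received compounds in an 11-point series for 16hr at 37C. Luminescence was read after a 30 min room-temperature reagent step.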

[5] = MCF7 Cancer Cell Toxicity qHTS against the NCATS CANVASS Library (AID 1347369); settings: outcome: dose series up to 91.3 µM
Outline: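 MCF7, 500 cells/well; cpds 11-pt qHTS; 72 hr, 37C/5% CO2; CellTiterGlo ATP luminescence.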

[6] = qHTS for ATAD5 Antagonist screened against the NCATS CANVASS Library (AID 1347370);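 further: HEK293T cells carrying an ATAD5 luciferase reporter co-treated with 10 µM 5-fluorouridine; nearly all actives have a fitted effect of over 65% in size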
Outline: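 Compounds (11-point) co-dosed with 10 µM 5-FUrd for 16 h at 37 °C onto HEK293T-ATAD5 luciferase reporter cells. Viability measured by CellTiter-Fluor fluorescence, then ATAD5 reporter signal by luminescence.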

[7] = J3T Cancer Cell Toxicity qHTS against the NCATS CANVASS Library (AID 1347371); settings: outcome: dose series up to 91.4 µM
Outline: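 Cytotoxicity read as CellTiterGlo ATP luminescence after 72 h incubation (37C, 5% CO2) of J3T canine glioma cells (500/well) with an 11-point compound series.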

[8] = biological target: Nuclear receptor subfamily 1 group I member 3 (Homo sapiens) (UniProt Q14994); assay: qHTS for Constitutive Androstane Receptor (CAR) Antagonist screened against the NCATS CANVASS Library (AID 1347372);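 further: cells stimulated with 50 nM CITCO agonist so inhibition reflects antagonism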
Chain of Nuclear receptor subfamily 1 group I member 3 (Homo sapiens) (Q14994 whole entry, looked up): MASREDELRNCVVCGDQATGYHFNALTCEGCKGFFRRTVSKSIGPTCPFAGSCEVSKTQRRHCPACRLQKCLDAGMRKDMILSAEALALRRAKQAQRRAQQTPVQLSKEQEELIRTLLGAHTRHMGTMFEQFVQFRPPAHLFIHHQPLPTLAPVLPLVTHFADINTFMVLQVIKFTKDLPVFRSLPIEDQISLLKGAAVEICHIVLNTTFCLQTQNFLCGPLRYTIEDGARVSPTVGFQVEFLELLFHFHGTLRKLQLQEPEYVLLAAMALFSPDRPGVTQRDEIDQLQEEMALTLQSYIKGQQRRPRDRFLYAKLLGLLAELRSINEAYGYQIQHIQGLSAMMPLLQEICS
Outline: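 Antagonist mode: compound added alongside 50 nM CITCO to HepG2-hCAR-CYP2B6 reporter cells, 24hr at 37C. Viability by CellTiter-Fluor fluorescence, then CAR-driven luciferase by ONE-Glo luminescence.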

[9] = biological target: Nuclear receptor subfamily 1 group I member 3 (Homo sapiens) (UniProt Q14994); assay: qHTS for Constitutive Androstane Receptor (CAR) Agonist screened against the NCATS CANVASS Library (AID 1347373);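 further: every well also contained 1.5 µM PK11195 alongside the test compound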
Outline: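 Agonist mode with 1.5uM PK11195 present: compounds for 24hr on HepG2-hCAR-CYP2B6 cells. CellTiter-Fluor fluorescence (ex 405, em 540 nm) gives viability; ONE-Glo luminescence reports CAR activation.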

[10] = 10-beta competent E. coli microbial cell viability qHTS against the NCATS CANVASS Library (AID 1347376)
Outline: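 Read-out: BacTiter-Glo ATP luminescence, taken 20 min after reagent addition. Beforehand, 10-beta competent E. coli at 0.2 OD had been incubated overnight at 37C with compounds at 11 concentrations.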

[11] = qHTS for H2AX Agonists against the NCATS CANVASS Library (AID 1347378)
Outline: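 CHO-K1 cells were plated overnight at 37C, then exposed to compounds (concentration series, 0.76% DMSO final) for 3 hr at 37C. Lysates received Eu-cryptate anti-pH2AX (S139) and d2 anti-H2AX antibodies; after 24 hr at room temperature, TR-FRET 665/620 nm ratio was read.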

[12] = qHTS for Inflammasome Signaling Inhibitors: IL-1-beta AlphaLISA screen against the NCATS CANVASS Library (AID 1347379); settings: THP-1 LPS/ATP, IL-1B AlphaLISA secretion, 16 h; at 57.5 µM (top of the series) unless noted;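 further: human THP-1 cells primed with LPS then triggered with ATP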
Outline: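 Secreted IL-1B from human THP-1 cells quantified by AlphaLISA 16 hr after compound addition (final up to 57.5 uM). A 1 hr compound pretreatment preceded inflammasome activation with 250 ng/mL LPS plus 1.25 mM ATP (final).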

[13] = qHTS for Antimalaria activity screened against the NCATS CANVASS Library (AID 1347380);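 further: Plasmodium falciparum strain Dd2 asexual parasites grown in red blood cells; nearly all actives have a fitted effect of over 40% in size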
Outline: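 SYBR Green fluorescence at 485/535 nm was read 18 hr after lysis. This followed a 72 hr incubation at 37C in 5% O2, 5% CO2 of Dd2-infected erythrocytes (0.3% parasitemia, 2.5% final hematocrit) with compounds titrated over 11 concentrations.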

[14] = Inflammasome Signaling qHTS Counterscreen: IL-1-beta AlphaLISA counterscreen against the NCATS CANVASS Library (AID 1347381);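 further: cell-free check with purified IL-1β in medium and no THP-1 cells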
Outline: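 Purified IL-1-beta (4 pg/well) + compound, 11-pt conc. series; acceptor beads 6 ug/mL + biotin-Ab 0.6 nM final, 1 h RT; SA-donor 24 ug/ml final, 30 min dark RT; read ex 680/em 615.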

[15] = Cytotoxicity qHTS for assessment of Hepg2 cells membrane integrity screened against the NCATS CANVASS Library (AID 1347387)
Outline: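 Membrane damage quantified as fluorescent LDH-release signal (ex 560, em 590 nm) in HepG2 cells treated 5 hr at 37C. qHTS format, 11 concentrations spanning 0.59 nM - 46 uM final, cells plated at 2000 per well the night before.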

[16] = qHTS for Activators of p53 Stress Response Pathway screened against the NCATS CANVASS Library (AID 1347388)
Outline: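 Beta-lactamase reporter driven by p53 response elements in HCT-116 cells, read as the 460 nm/530 nm emission ratio after CCF4 loading, following 16 h of exposure to an 11-point series. Cell viability was measured in the same wells by CellTiter-Glo luminescence.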

[17] = qHTS assay for small molecule disruptors of mitochondrial membrane potential screened against the NCATS CANVASS Library (AID 1347389); further: nearly all actives have a fitted effect of over 60% in size
Outline: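 Mitochondrial membrane potential in HepG2: 1 h compound treatment (11-point concentration series), 30 min m-MPI dye at 37C, then dual fluorescence of J-aggregates (ex 540/em 590) and monomers (ex 490/em 535); lower red/green ratio indicates depolarization.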

[18] = Secretion counterscreen for inhibitors of the SERCaMP assay screened against the NCATS CANVASS Library (AID 1347390);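 further: light from luciferase secreted into medium read as a measure of general secretion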
Outline: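 SH-SY5Y cells expressing constitutively secreted GLuc, 1000 cells/well, attached 4 h at 37C, then exposed to compounds (0.001 - 77 uM, 11-pnt series) for 20 h. Coelenterazine added; luminescence read to flag secretory-pathway interferers.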

[19] = qHTS for activators of Nrf2/ARE signaling pathway screened against the NCATS CANVASS Library (AID 1347391); further: nearly all actives have a fitted effect of over 60% in size
Outline: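 Eleven-point qHTS, 16 h treatment of HepG2 cells carrying an ARE-driven beta-lactamase reporter; CCF4 ratio read (405 nm excitation, 460 and 530 nm emission), with CellTiter-Glo ATP luminescence for viability.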

[20] = G06 Cancer Cell Toxicity qHTS against the NCATS CANVASS Library (AID 1347368); further: nearly all actives have a fitted effect of over 60% in size
Outline: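 Viability measured by CellTiterGlo ATP luminescence after 72 hr at 37C, 5% CO2. Canine G06 glioma cells plated at 500/well. Compounds tested as 11-point qHTS titrations.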

Measured: Potency

CC(=O)NCCc1c[nH]c2ccc(O)cc12
inactive: [1] | [3] | [4] | [5] | [6] | [7] | [8] | [9] | [10] | [11] | [12] | [13] | [14] | [15] | [16] | [17] | [18] | [19]
active: [2] 1.48 µM

O=C(O)Cc1c[nH]c2ccc(O)cc12
inactive: [1] | [2] | [3] | [4] | [20] | [5] | [6] | [7] | [8] | [9] | [10] | [11] | [12] inactive [at 114 µM] | [14] | [15] | [16] | [17] | [18] | [19]
